Here are results for ten compounds from PubChem BioAssay (Tox21).

“And” between values parts separate entries of the source, which are not always exact repeats. Equal values may be shown once. Inconclusive results are not listed. Some structures have more than one record in an assay (separate samples or runs), and their calls can disagree. The source made the active and inactive calls. Unless noted, calls come from the whole dose curve; as a rule, active = well fitted curve in the direction sought with a large enough effect in the repeat runs; inconclusive = weak or mixed curves; inactive = no such curve, though single readings can be large; an effect the other way counts as inactive or inconclusive.

Assay [1] is described as follows: qHTS assay to identify small molecule antagonists of the constitutive androstane receptor (CAR) signaling pathway - cell viability counter screen (AID 1224837). Note: nearly all actives have a fitted effect of over 45% in size. Note: potency is the fitted concentration of half-maximal effect. Put shortly:
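Multiplexed cytotoxicity read-out for the CAR antagonist screen: double-stable HepG2-CYP2B6-hCAR cells co-treated with 50 nM CITCO (final) and compound over 15 concentrations, incubated 23 hr, then assessed by CellTiter-Fluor fluorescence.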
(In qHTS, concentration-response curves come from the screen itself.)

Assay [2] concerns the target Nuclear receptor subfamily 1 group I member 3 (Homo sapiens) (UniProt Q14994). Nature of the assay: qHTS assay to identify small molecule antagonists of the constitutive androstane receptor (CAR) signaling pathway (AID 1224838). Note: nearly all actives have a fitted effect of over 40% in size. Note: potency is the fitted concentration of half-maximal effect. Put shortly:
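Compounds were titrated across 15 concentrations onto HepG2 cells double-stably expressing hCAR and a CYP2B6-2.2kb reporter, together with 50 nM CITCO (final). After 24 h at 37 C, luciferase activity was measured by luminescence.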

Assay [3] has the same target. Briefly: qHTS assay to identify small molecule agonists of the constitutive androstane receptor (CAR) signaling pathway (AID 1224839).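 Note: HepG2 cells stably carrying human CAR and a CYP2B6 luciferase reporter; nearly all actives have a fitted effect of over 15% in size.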 An outline of the steps:
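Luminescence read-out (ONE-Glo, 30 min, room temperature) from double-stable HepG2-CYP2B6-hCAR cells exposed 24 h to 15-point compound series in presence of 0.75 uM PK11195 final.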

Assay [4] in a line: qHTS assay to identify small molecule antagonists of the estrogen related receptor signaling pathway with the pleiotropic PPARgamma coactivator (PGC) from Tox21 10K library - cell viability counter screen (AID 1224840; active = well fitted cell-killing curve with a large enough effect in the repeat runs, not every such curve was filed as active; note: nearly all actives have a fitted effect of over 40% in size; note: potency is the fitted concentration of half-maximal effect). An outline of the steps:
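Step one, plate 2,000 PGC/ERR cells per well; step two, incubate 6 h at 37 C/5% CO2; step three, pin-transfer compounds; step four, incubate 17.5 h; step five, add CellTiter-Fluor and read fluorescence after 30 min.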

Assay [5] in a line: qHTS assay to identify small molecule antagonists of the estrogen related receptor signaling pathway with the pleiotropic PPARgamma coactivator (PGC) from Tox21 10K library (AID 1224841; call rule not given here; note: actives are mostly falling curves and most rising ones were filed inactive; nearly all actives have a fitted effect of over 50% in size; note: potency is the fitted concentration of half-maximal effect). An outline of the steps: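 Antagonism in this quantitative HTS is taken from loss of luciferase signal in PGC/ERR cells. Cells (2,000/well) are treated with compounds in DMSO after a 6 h settling period and read by One-Glo luminescence after 18 h.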

The nature of assay [6]: qHTS assay to identify small molecule agonists of the estrogen related receptor signaling pathway with the pleiotropic PPARgamma coactivator (PGC) from Tox21 10K library (AID 1224842). Note: nearly all actives have a fitted effect of over 15% in size. Put shortly:
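Luminescence from One-Glo (30 min, room temperature) measured after PGC/ERR cells had 18 h at 37 C with pinned compound (23 nL in DMSO). Cells had been seeded at 2,000 per well and pre-incubated 6 h.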

Assay [7] concerns the target Thyrotropin receptor (Homo sapiens) (UniProt P16473). Briefly: qHTS assay to identify small molecule agonists of the thyroid stimulating hormone receptor (TSHR) signaling pathway (AID 1224843; calls by dose curve; note: nearly all actives have a fitted effect of over 45% in size; note: potency is the fitted concentration of half-maximal effect). An outline of the steps: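 HEK293 cells stably bearing the thyrotropin receptor were plated at 800 cells/well and challenged with compound (30 min, RT). Accumulated cAMP was quantified via cAMP-d2 competing for cryptate-tagged antibody.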

A short description of assay [8]: qHTS assay to identify small molecule agonists of the hypoxia (HIF-1) signaling pathway - cell viability counter screen (AID 1224844; calls by dose curve; note: nearly all actives have a fitted effect of over 50% in size; note: potency is the fitted concentration of half-maximal effect). Put shortly:
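Tox21 10K compounds were added to HRE-bla ME-180 cells (0.5% dialyzed FBS) and incubated 17 hrs at 37C; ATP-based CellTiter-Glo luminescence then reported cell viability in the same wells.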

Assay [9] can be described thus: qHTS assay to identify small molecule agonists of H2AX (AID 1224845; active = well fitted activation curve with a large enough effect in the signal ratio in the repeat runs, not every such curve was filed as active; the % refers to the signal ratio; note: potency is the fitted concentration of half-maximal effect). Put shortly: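 Phospho-H2AX Ser139 measured by HTRF (ex 320 nm; em 665 and 620 nm) after 24 hr antibody incubation. Compounds, 15 concentrations, 0.76% DMSO, were applied to CHO-K1 cells for 3hr at 37C before lysis.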
The nature of assay [10]: qHTS assay to identify small molecule agonists of the hypoxia (HIF-1) signaling pathway (AID 1224846; active = well fitted activation curve with a large enough effect in the signal ratio in the repeat runs, not every such curve was filed as active; the % refers to the signal ratio). Put shortly:
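Steps: seed ME-180 HRE-bla cells (2,000/well, 0.5% dialyzed FBS); incubate 5 hrs at 37C; pin-transfer compounds or DMSO; incubate 17 hrs; add LiveBLAzer B/G substrate CCF4-AM; measure reporter activation by FRET.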

Assay [11] can be described thus: qHTS assay to identify small molecule agonists of H2AX - cell viability counter screen (AID 1224847; calls by dose curve; note: nearly all actives have a fitted effect of over 30% in size; note: potency is the fitted concentration of half-maximal effect). An outline of the steps:
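CHO-K1 wt, 1000 cells/well, o/n 37C; cpds 15 conc, 3 h 37C, 0.76% DMSO; CellTiter-Glo, 30 min RT, luminescence.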

The nature of assay [12]: qHTS assay to identify small molecule antagonists of the estrogen related receptor (ERR) signaling pathway from Tox21 library (AID 1224848). Note: nearly all actives have a fitted effect of over 50% in size. Note: potency is the fitted concentration of half-maximal effect. Put shortly: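 Reading was by luminescence 30 min after ONE-Glo addition. Before that, ERR cells at 2,000 per well had rested 6 h at 37 C/5% CO2 and then received pin-tooled compounds in DMSO for 18 h at 37 C.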
Assay [13] can be described thus: qHTS assay to identify small molecule agonists of the estrogen related receptor (ERR) signaling pathway from Tox21 library (AID 1224849; calls by dose curve; note: nearly all actives have a fitted effect of over 15% in size). The settings on record: ERR reporter cell line, ONE-Glo luciferase, 18 h. Put shortly: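 Agonist signal is luciferase luminescence from an ERR reporter cell line treated 18 h at 37 C with DMSO-dissolved compounds, read 30 min after ONE-Glo addition at room temperature.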

Assay [14] in a line: qHTS RealTime-Glo MT Cell Viability Assay in HepG2 cells - 24 hour (AID 1224867). Note: nearly all actives have a fitted effect of over 50% in size. Note: potency is the fitted concentration of half-maximal effect. An outline of the steps:
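Cell number in HepG2 cultures estimated from NanoLuc luminescence generated by metabolic reduction of a prosubstrate by living cells. The homogeneous, nonlytic format allowed repeated reads at 0, 8, 16, 24, 32 and 40 h of compound exposure.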

Assay [15] is described as follows: qHTS RealTime-Glo MT Cell Viability Assay in HEK293 cells - 32 hour (AID 1224868). Note: nearly all actives have a fitted effect of over 50% in size. Note: potency is the fitted concentration of half-maximal effect. Put shortly: (§1)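 Homogeneous bioluminescent viability format in HEK293 cells (600 cells/well). Following 5 h at 37 C/5% CO2, 23 nL compound was pintooled; the signal was measured repeatedly during 40 h incubation.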
A short description of assay [16]: qHTS RealTime-Glo MT Cell Viability Assay in HepG2 cells - 40 hour (AID 1224870). Note: nearly all actives have a fitted effect of over 50% in size. Note: potency is the fitted concentration of half-maximal effect. Put shortly:
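Real-time viability: cells seeded at 600 per well together with NanoLuc and cell-permeant prosubstrate, compounds added after 5 h incubation. Luminescence tracked at 0, 8, 16, 24, 32 and 40 h of exposure.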

Assay [17] in a line: A CellTox Green Cytotoxicity Assay to monitor cytotoxicity in HEK293 cells - 40 hour (AID 1224871). Note: nearly all actives have a fitted effect of over 45% in size. Note: potency is the fitted concentration of half-maximal effect. An outline of the steps:
(§2)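 Cytotoxicity was tracked continuously in HEK293 cells by a DNA-binding dye excluded from viable cells. Compounds were transferred in DMSO 5 h after seeding; fluorescence was recorded at intervals up to 40 h.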

Assay [18] can be described thus: qHTS RealTime-Glo MT Cell Viability Assay in HEK293 cells - 16 hour (AID 1224872). Note: nearly all actives have a fitted effect of over 50% in size. Note: potency is the fitted concentration of half-maximal effect. Put shortly: as §1
Assay [19] can be described thus: A CellTox Green Cytotoxicity Assay to monitor cytotoxicity in HEK293 cells - 0 hour (AID 1224869). Note: nearly all actives have a fitted effect of over 50% in size. An outline of the steps:
as §2
% is set by controls: 0 for no effect and ±100 for the full control effect.

Sequence of Thyrotropin receptor (Homo sapiens) (P16473 whole entry, looked up): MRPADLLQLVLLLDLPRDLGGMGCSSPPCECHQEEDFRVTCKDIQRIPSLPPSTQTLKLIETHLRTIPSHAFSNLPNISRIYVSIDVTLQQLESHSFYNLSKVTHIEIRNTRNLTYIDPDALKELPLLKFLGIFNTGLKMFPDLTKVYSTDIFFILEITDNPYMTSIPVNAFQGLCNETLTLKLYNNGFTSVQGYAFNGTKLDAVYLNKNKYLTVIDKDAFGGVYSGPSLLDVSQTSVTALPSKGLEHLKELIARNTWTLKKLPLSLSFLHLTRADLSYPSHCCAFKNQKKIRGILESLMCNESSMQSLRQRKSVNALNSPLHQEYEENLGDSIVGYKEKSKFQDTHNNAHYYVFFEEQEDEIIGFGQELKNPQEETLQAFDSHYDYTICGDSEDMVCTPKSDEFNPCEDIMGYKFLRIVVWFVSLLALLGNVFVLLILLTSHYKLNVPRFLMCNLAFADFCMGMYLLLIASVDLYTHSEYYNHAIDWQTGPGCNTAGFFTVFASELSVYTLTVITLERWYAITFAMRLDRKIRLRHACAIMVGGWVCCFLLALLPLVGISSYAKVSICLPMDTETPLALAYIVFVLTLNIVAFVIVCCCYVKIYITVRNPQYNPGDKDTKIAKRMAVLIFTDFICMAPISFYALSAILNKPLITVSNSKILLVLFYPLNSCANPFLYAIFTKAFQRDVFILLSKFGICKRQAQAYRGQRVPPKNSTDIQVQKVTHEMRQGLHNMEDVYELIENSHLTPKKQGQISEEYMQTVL
Sequence of Nuclear receptor subfamily 1 group I member 3 (Homo sapiens) (Q14994 whole entry, looked up): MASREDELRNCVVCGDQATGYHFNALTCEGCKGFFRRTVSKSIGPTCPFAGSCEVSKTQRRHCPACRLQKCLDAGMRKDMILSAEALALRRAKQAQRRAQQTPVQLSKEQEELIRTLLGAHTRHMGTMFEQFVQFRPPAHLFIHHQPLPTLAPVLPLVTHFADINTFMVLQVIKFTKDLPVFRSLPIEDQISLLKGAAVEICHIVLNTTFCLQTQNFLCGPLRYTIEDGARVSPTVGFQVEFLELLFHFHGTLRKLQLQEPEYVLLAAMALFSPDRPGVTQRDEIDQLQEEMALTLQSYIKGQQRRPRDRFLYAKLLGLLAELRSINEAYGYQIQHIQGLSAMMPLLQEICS

`CN1C(=O)c2ccc([N+](=O)[O-])cc2C1=O`: the Potency entry in [1], in assay [2], in assay [3], in assay [4], in [5] and in [6] was “inactive” each time. The Potency result in assay [7], in assay [8], in assay [9], in [10], in assay [11] and in [12] was “inactive” throughout. For the same compound, the Potency result in [14], in assay [15], in [16], in assay [17] and in assay [18] was “inactive” throughout. In [13] (at 92.4 µM (top of the series)), the activity change, positive = activation is 7.36% (inactive).

As to `Cc1cc(C2(c3cc(C)c(O)cc3C)OS(=O)(=O)c3ccccc32)c(C)cc1O`, the Potency was 24.3 µM (active) and 19.3 µM (active) in assay [1]; 19.3 µM (active) in assay [4]; 34.4 µM (active) and inactive in assay [5]; 61.1 µM (active) and inactive in assay [12]. In addition, the Potency result in assay [2], in assay [3], in [6], in assay [7], in [8] and in assay [10] was “inactive” throughout. Moreover, the Potency entry in [11], in assay [15], in assay [16] and in assay [17] was “inactive” in each case. Moreover, the activity change, positive = activation in assay [13] (at 92.4 µM (top of the series)) is -48.1% (inactive) and -15.2% (inactive).

In the case of `NCCO`, the Potency result in [1], in assay [4], in assay [7], in assay [8], in assay [9] and in assay [10] was “inactive” throughout. Moreover, the Potency result in [11], in assay [14], in [15], in [19], in assay [16] and in assay [17] was “inactive” each time. For the same compound, in assay [18], the Potency entry is “inactive”.

Regarding `CC[C@H]1CN2CCc3cc(OC)c(OC)cc3[C@@H]2C[C@@H]1C[C@H]1NCCc2cc(OC)c(OC)cc21`, the Potency in [1] is 27.4 nM (active) and 133 nM (active); in assay [2] it was 54.6 nM (active) and 237 nM (active); in [4], 24.4 nM (active) and 168 nM (active); in assay [15], 15.5 nM (active) and 42.5 nM (active); in [17], 55.1 µM (active); in assay [18], 24.6 nM (active) and 75.6 nM (active). The Potency entry in assay [3], in assay [8], in assay [11] and in assay [19] was “inactive” in each case.

Turning to `c1cc(C(c2ccc(OCC3CO3)cc2)C(c2ccc(OCC3CO3)cc2)c2ccc(OCC3CO3)cc2)ccc1OCC1CO1` (stereo not given), the Potency entry in assay [1], in assay [2], in [4], in assay [6], in assay [7] and in assay [8] was “inactive” in each case. The Potency result in assay [10], in assay [11], in assay [12], in assay [14], in assay [15] and in assay [16] was “inactive” in each case. Moreover, the Potency result in assay [17] and in [18] was “inactive” each time. In addition, the Potency in assay [5] was 79.8 µM (active) and inactive. Also, the activity change, positive = activation in [13] (at 92.4 µM (top of the series)) was -18.6% (inactive) and 0.394% (inactive).

Consider `CCCCCCCCCCCCCC[P+](CCCC)(CCCC)CCCC`, for which the Potency in assay [1] is 17.1 µM (active) and 27.3 µM (active); in assay [2], 12.1 µM (active) and 15.4 µM (active); in [4] it was 21.6 µM (active) and 27.3 µM (active); in assay [8] it was 21.8 µM (active) and 21.9 µM (active); in assay [11], 3.99 µM (active) and 31.8 µM (active); in assay [14], 21.8 µM (active) and 13.8 µM (active). For the same compound, the Potency in assay [15] is 173 nM (active) and 219 nM (active); in assay [16] it was 21.8 µM (active) and 11 µM (active); in assay [17] it was 13.7 µM (active) and 17.4 µM (active); in assay [18], 5.46 µM (active) and 549 nM (active). In addition, the Potency entry in [3], in assay [7] and in assay [19] was “inactive” throughout.

For `O=c1n(CC2CO2)c(=O)n(CC2CO2)c(=O)n1CC1CO1` (stereo not given), the Potency was 60.8 µM (active) and 54.5 µM (active) in [1]; 76.5 µM (active) and 61.1 µM (active) in [2]; 112 µM (active) in assay [9]. For the same compound, the Potency entry in [3], in assay [7], in assay [8], in [10], in assay [11] and in assay [14] was “inactive” in each case. For the same compound, the Potency entry in [17] and in assay [18] was “inactive” throughout.

For `Cc1cc(OCCOCC[N+](C)(C)Cc2ccccc2)ccc1C(C)(C)CC(C)(C)C`, the Potency result in assay [2], in assay [3], in assay [6] and in assay [9] was “inactive” each time. Also, the Potency is 48.3 µM (active) in assay [4]; 30.5 µM (active) and 7.5 µM (active) in assay [5]; 27.1 µM (active) and 15 µM (active) in assay [7]; 24.4 µM (active) and 23.9 µM (active) in assay [8]; 100 µM (active) and 55.2 µM (active) in [11]; 13.6 µM (active) and 6.68 µM (active) in assay [12]. Besides, the Potency was 15.4 µM (active) and 10.7 µM (active) in assay [14]; 10.9 µM (active) and 7.56 µM (active) in assay [15]; 21.7 µM (active) and 23.9 µM (active) in assay [17]; 19.4 µM (active) and 19 µM (active) in assay [18]. The activity change, positive = activation in [13] (at 42.5 µM (top of the series)) was -54.7% (inactive); in assay [13] (at 92.4 µM (top of the series)), -79.5% (inactive).

On to `COc1nc(C)nc(Cl)c1NC1=NCCN1`, for which the Potency result in assay [1], in assay [4], in [7], in assay [8], in assay [9] and in assay [11] was “inactive” throughout. Besides, the Potency entry in [14], in assay [15], in [16], in [17] and in assay [18] was “inactive” in each case.

With `OCCOCCN1CCN(C(c2ccccc2)c2ccc(Cl)cc2)CC1` (stereo not given), the Potency result in assay [2], in [3], in [7] and in assay [19] was “inactive” in each case. The Potency in [4] was 47.9 µM (active) and inactive; in [8], 9.64 µM (active); in assay [11] it was 125 µM (active) and inactive; in assay [14], 48.3 µM (active) and inactive; in [15] it was 6.08 µM (active) and inactive; in assay [16], 48.3 µM (active) and inactive. The Potency was 54.2 µM (active) and inactive in [17]; 9.64 µM (active) and inactive in [18].
